NTMT1 inhibitor – blocks human N-terminal methyltransferase 1 activity; Q9BV86; NTMT1 MTase-Glo SAH luminescence, purified enzyme; Potency, µM (highest dose often 114 µM), usual class: inhibitors; actives 2.5% (n = 59,000); further: nearly all actives have a fitted effect of over 65% in size
Target sequence (Q9BV86 whole entry, looked up): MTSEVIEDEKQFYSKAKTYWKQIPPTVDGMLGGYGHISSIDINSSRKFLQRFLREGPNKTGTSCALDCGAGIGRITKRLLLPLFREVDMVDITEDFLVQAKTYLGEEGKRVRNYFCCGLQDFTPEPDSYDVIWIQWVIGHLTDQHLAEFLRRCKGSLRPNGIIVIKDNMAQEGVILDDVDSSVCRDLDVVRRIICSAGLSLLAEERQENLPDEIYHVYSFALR
DRV1 agonist – agonists of human resolvin D1 receptor DRV1 (GPR32); actives 2.5% (n = 48,000); activation, % at 76.9 µM; O75388; CHO-K1 GPR32 beta-arrestin PathHunter luminescence, 90 min; zero percent set by DMSO-only wells;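 active means activation of at least 60% and not above a set upper limit, about 1 call in 100 departs from these limits; inconclusive means activation of 40% to 60%, or above that upper limit; inactive means activation under 40%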
Target sequence (O75388 whole entry, looked up): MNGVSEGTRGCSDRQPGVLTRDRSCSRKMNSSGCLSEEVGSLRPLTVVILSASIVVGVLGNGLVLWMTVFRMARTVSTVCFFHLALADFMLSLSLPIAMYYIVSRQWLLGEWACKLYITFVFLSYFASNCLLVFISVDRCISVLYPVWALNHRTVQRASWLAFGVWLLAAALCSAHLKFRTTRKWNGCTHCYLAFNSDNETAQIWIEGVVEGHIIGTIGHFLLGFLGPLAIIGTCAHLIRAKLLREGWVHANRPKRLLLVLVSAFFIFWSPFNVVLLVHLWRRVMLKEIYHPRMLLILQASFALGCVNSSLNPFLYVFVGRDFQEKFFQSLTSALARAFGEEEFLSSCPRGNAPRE
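Using DMSO wells as EC0, agonist-induced signal was taken as chemiluminescence from beta-Gal reconstituted upon beta-arrestin recruitment to GPR32 in CHO-K1 cells after 90 min compound treatment.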
HTT promoter inh – inhibitors of huntingtin promoter activity | actives 0.93% (n = 48,000) | HEK293 HTT promoter firefly luciferase reporter, 24 h | Potency, µM (titrated, usually from 57.5 µM), usual class: inhibitors; further: nearly all actives have a fitted effect of over 50% in size
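HEK293 Fluc reporter, 2,500 cells/well, 24 h pre-culture; cpds up to 57.5 uM final, 24 h 37 degrees C; Dual-Glo, 10 min RT; normalized vehicle = 0%, zero RLU = -100%.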
HTT-AS promoter – activators of huntingtin-antisense promoter activity. HEK293 HTT-AS promoter firefly luciferase reporter, 24 h; response scale: percent change from vehicle, -100% = no light. Potency, µM (doses to about 57.5 µM), actives largely listed as activators. actives 0.24% (n = 48,000). AID 1508624; further: nearly all actives have a fitted effect of over 55% in size
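Luminescence was read after Dual-Glo reagent and a 10 min room-temperature incubation. Values were normalized to vehicle (0% activity) and zero RLU (-100% activity). Reporter HEK293 cells had been exposed to compounds (up to 57.5 uM final) for 24 h.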
Numbers stand for hits; ! = repeats disagree; [ ] = another dose, or the depositor's remark. Compounds with a hit are over-represented: about 4.6% of the library has one in this group of screens. Unless noted, the call rests on the fitted dose curve; in most records, active means well fitted curve in the direction sought with a large enough effect; inconclusive means small, poorly fitted or top-dose-only effect, or another doubt; inactive means no such curve, though single readings can be large; an effect the other way counts as inactive or inconclusive.

Screening CC(C)(C)OC(=O)N1CCc2nc(N3CCN(c4ncccn4)CC3)ncc2C1 returned NTMT1 inhibitor inactive, DRV1 agonist 62, HTT promoter inh inactive and HTT-AS promoter inactive.
COc1cccc2cc(C(=O)Nc3ccc(CC(=O)O)cc3)c(=O)oc12 was read as NTMT1 inhibitor inconclusive, DRV1 agonist inactive, HTT promoter inh 0.28µM and HTT-AS promoter inactive.
For CCCN(CCC)CCCNC(=O)c1cc2c(=O)n(C)c3ccccc3c2s1 the results were NTMT1 inhibitor 50µM, DRV1 agonist inactive, HTT promoter inh inactive and HTT-AS promoter inactive.
Screening COc1ccc(S(=O)(=O)N(CCc2ccccc2)CC(=O)Nc2cc(Cl)ccc2C)cc1 returned NTMT1 inhibitor 4µM, DRV1 agonist inactive, HTT promoter inh inconclusive and HTT-AS promoter inactive.
For Cc1c(C(=O)OCc2ccco2)[nH]c2c1C(=O)CC(c1ccco1)C2 (stereo not given) the results were NTMT1 inhibitor inactive.
Screening CCOc1ccc(COc2ccc(-c3nc4ccccc4[nH]3)cc2)cc1 returned NTMT1 inhibitor inactive.
Screening C/C(=N/NC(=O)c1ccncc1)C(=O)O returned NTMT1 inhibitor inactive, DRV1 agonist inactive, HTT promoter inh inactive and HTT-AS promoter inactive.
O=C1NC(=O)C(c2c[nH]c3ccccc23)=C1c1c[nH]c2ccccc12 was read as NTMT1 inhibitor 11µM.
For Cc1[nH]c(C=C2C(=O)Nc3ccc(S(=O)(=O)Cc4c(Cl)cccc4Cl)cc32)c(C)c1C(=O)N1CCC[C@H]1CN1CCCC1 the results were NTMT1 inhibitor 6.8µM, HTT promoter inh inactive and HTT-AS promoter inactive.
Screening COc1ccc(CN(CCN(C)C)c2ncccn2)cc1 returned NTMT1 inhibitor inactive, DRV1 agonist inactive, HTT promoter inh inactive and HTT-AS promoter inactive.
`Cc1ccccc1OCC(=O)Nc1ccccc1C(=O)OCc1cc(=O)n2ccsc2n1` gave NTMT1 inhibitor inactive, DRV1 agonist inactive, HTT promoter inh inactive and HTT-AS promoter inactive.
For Cc1nc2c(c(C)nn2C(C)(C)C)c(C)c1CCC(=O)Nc1ccc(F)cc1 the results were NTMT1 inhibitor inactive, DRV1 agonist 74, HTT promoter inh inactive and HTT-AS promoter inactive.
`CC(=O)Nc1cccc([S+](=O)([O-])N2CCCN([S+](=O)([O-])c3cccc(NC(C)=O)c3)CC2)c1` gave NTMT1 inhibitor inactive.
`CSc1cccc(N2C(=O)N(CC(=O)NCc3ccccc3Cl)c3ccccc3S2(=O)=O)c1` gave NTMT1 inhibitor inactive, DRV1 agonist 67, HTT promoter inh inactive and HTT-AS promoter inactive.
For CCCCCCCCCCCCCCCC[N+](C)(C)CCN(Cc1ccc(OC)cc1)c1ncccn1 the results were NTMT1 inhibitor 25µM, DRV1 agonist inactive, HTT promoter inh inconclusive and HTT-AS promoter inactive.
O=c1cc(-c2ccccc2)oc2cc(O)cc(O)c12 was read as NTMT1 inhibitor inactive, HTT promoter inh inactive and HTT-AS promoter 24µM.
For O=C(Nc1ccc(Br)cc1F)N1CCC(CN2CCCC2)CC1 the results were NTMT1 inhibitor inactive, DRV1 agonist inactive, HTT promoter inh inactive and HTT-AS promoter inactive.
Screening COC(=O)c1ccccc1NC(=O)Cn1c(=O)cc(C)c2c(C)nn(C)c21 returned NTMT1 inhibitor inactive, DRV1 agonist inactive, HTT promoter inh inconclusive and HTT-AS promoter inactive.
C/C(=C\C(=O)Nc1ccccc1C(=O)O)c1ccc2ccccc2c1 was read as NTMT1 inhibitor 28µM.
Screening CCN(CC)CCNC(=O)c1ccc(-c2nc(CN3CCc4ccccc43)c(C)o2)cc1 returned NTMT1 inhibitor inactive, DRV1 agonist 97, HTT promoter inh inactive and HTT-AS promoter inactive.
For COc1ccc(C(=O)NCCc2sc(-c3cccc(F)c3)nc2C)cc1 the results were NTMT1 inhibitor inactive, DRV1 agonist 67, HTT promoter inh inactive and HTT-AS promoter inactive.
For CCOc1ccc(C(Nc2ccccn2)c2ccc3ccc(C)nc3c2O)cc1C (stereo not given) the results were NTMT1 inhibitor inactive.
CCc1ccc(CNC(=O)CN(c2ccc(C)cc2)S(=O)(=O)N(C)C)cc1 was read as NTMT1 inhibitor inactive, DRV1 agonist 87, HTT promoter inh inactive and HTT-AS promoter inactive.
`COc1ccc(CC(=O)NCCc2sc(-c3cccc(F)c3)nc2C)cc1` gave NTMT1 inhibitor inactive, DRV1 agonist 98, HTT promoter inh inconclusive and HTT-AS promoter inactive.
`CCOc1ccc(CNCCSc2nnnn2C)cc1OC` gave NTMT1 inhibitor inactive, DRV1 agonist inactive, HTT promoter inh inactive and HTT-AS promoter inactive.
For CN(C)C(CCOc1cccc2ccccc12)c1ccccc1 (stereo not given) the results were NTMT1 inhibitor inactive.
Screening Cc1ccc(OCCn2c(CCN(C)C(=O)C3CCCCC3)nc3ccccc32)cc1 returned NTMT1 inhibitor inactive.
For COCCn1ccc2c(OCC(=O)Nc3cccc(OC)c3)cccc2c1=O the results were NTMT1 inhibitor inactive, DRV1 agonist 73, HTT promoter inh inactive and HTT-AS promoter inactive.
CCc1nc(SC)ncc1C(=O)N1CCN(c2cc(C)ccc2C)CC1 was read as NTMT1 inhibitor 89µM, DRV1 agonist inactive, HTT promoter inh inactive and HTT-AS promoter inactive.
Screening CCc1ccc(OCC(=O)NCc2nc(-c3cccc(C)c3)no2)c(Br)c1 returned NTMT1 inhibitor inactive, DRV1 agonist inactive, HTT promoter inh inactive and HTT-AS promoter inactive.
`Cn1cc(-c2cnn3c(N)c(Br)c([C@H]4CCCNC4)nc23)cn1` gave NTMT1 inhibitor inactive, HTT promoter inh inconclusive and HTT-AS promoter inactive.
O=C(NCCN1CCCCC1)c1ccc(Cn2c(SCc3ccccc3)nc3cccnc32)cc1 was read as NTMT1 inhibitor 40µM, DRV1 agonist inactive, HTT promoter inh inactive and HTT-AS promoter inconclusive.
`O=C(NNc1ncnc2c1cnn2-c1ccccc1)c1ccccc1` gave NTMT1 inhibitor inactive, DRV1 agonist inactive, HTT promoter inh inactive and HTT-AS promoter inactive.
Screening C[n+]1ccc(-c2c3nc(c(-c4cc[n+](C)cc4)c4ccc([nH]4)c(-c4cc[n+](C)cc4)c4nc(c(-c5cc[n+](C)cc5)c5ccc2[nH]5)C=C4)C=C3)cc1 returned NTMT1 inhibitor 14µM.
`CN1CCN(c2nnc(NC(=O)Nc3ccc(Cl)c(Cl)c3)s2)CC1` gave NTMT1 inhibitor inactive.
CCS(=O)(=O)c1ncc(Cl)c(C(=O)N(Cc2ccccc2)c2ccc(OC)cc2)n1 was read as NTMT1 inhibitor inactive, DRV1 agonist inactive, HTT promoter inh 16µM and HTT-AS promoter inactive.
For Cc1cc(NCc2ccccc2Cl)n2cnnc2n1 the results were NTMT1 inhibitor inactive, DRV1 agonist inactive, HTT promoter inh 18µM and HTT-AS promoter inactive.
For CCn1cc2nc(SCC(=O)Nc3ccc(C)cc3C)n(Cc3ccc(C)cc3)c(=O)c2n1 the results were NTMT1 inhibitor 89µM, DRV1 agonist inactive, HTT promoter inh inconclusive and HTT-AS promoter inactive.
